The list is not random: actives were taken first. Their share in the collection is about 0.9%.
TAR Tat displ: HIV-1 TAR-Tat binding disruption | HIV-1 TAR RNA, Tat peptide displacement FRET; active compounds read high | z-score (concentration not given with the values) | 0.6% of 100,000 active | AID 1259389; active = z-score of 3 or more in at least 2 runs
CDC25B-CDK2 inh: human CDC25B-CDK2/CyclinA binding inhibition. P30305+P24941. HTRF CDC25B-CDK2/CyclinA binding, anti-His/anti-Flag; active compounds read high. z-score (no concentration beside the values). 0.72% of 94,000 active. AID 1259370; in the data active = z-score above about 3.2
Numbers stand for hits; i = inactive; nt = no result shown.

SMILES	TAR Tat displ	CDC25B-CDK2 inh
CCCOC(=O)c1cc(O)c(O)c(O)c1	26.1	nt
CCCN(CCC)S(=O)(=O)c1cnc[nH]1	i	i
Cc1cc2c3c(C)n(C4CCCCC4)c(C)c3c(C)nn2c1	nt	i
O=c1[nH]nc(-c2ccccc2)nc1Cc1ccco1	i	nt
COC(=O)c1c(NC(=O)c2cc(-c3ccc4c(c3)CC(C)O4)on2)sc2c1CCCC2 (centres undefined)	i	i
C[C@@H]1CCC2[C@](C)(CO)[C@@H](O)CC[C@]2(C)[C@@]12CC[C@@](CO)(CCO)O2 (some centres undefined)	i	nt
CCC(=O)Nc1ccc2c(c1)sc(=O)n2C	i	nt
CSc1ccc(-c2nc(C(N)=O)c3[nH]c(=O)n(-c4ccc(C)c(C)c4)c3n2)cc1	i	nt
O=C(Oc1cc(O)cc2c1C[C@@H](OC(=O)c1cc(O)c(O)c(O)c1)[C@@H](c1cc(O)c(O)c(O)c1)O2)c1cc(O)c(O)c(O)c1	30.9	nt
Cc1oc2ccc(NS(=O)(=O)c3ccc(Cl)cc3)cc2c1C(=O)O	23	i
Cc1ccc(-n2c(C)c3c(C)nn4cc(C)cc4c3c2C)cc1	nt	i
CC1CCC(NC(=O)C2(C)Cn3c(cc4occc43)C(=O)N2C2CCC(C)CC2)CC1 (centres undefined)	5.4	nt
Cc1ccc(S(=O)(=O)Nc2cc(Sc3nc(C)cc(C)n3)c(O)c3ccccc23)cc1	nt	i
O=C1c2ccccc2C(Nc2cccnc2)N1c1ccccn1 (centres undefined)	i	9.87
CN1CSC2=C(C#N)C(c3ccccc3)CC(=O)N2C1 (centres undefined)	i	i
Cc1ccc(CSc2nc3c(c(=O)[nH]2)C(c2ccc(O)c(O)c2)CC(=O)N3)cc1 (centres undefined)	12.5	i
Cc1ccc(C2Nc3ccccc3-n3cc4c(=O)n(C)c(=O)n(C)c4c32)o1 (centres undefined)	i	i
COc1ccc(-n2ccnc2SCC(=O)Nc2cc(Cl)ccc2OC)c(OC)c1	i	nt
CC(C)(C)C1CCc2c(sc3nc(CCC(=O)N4CCN(c5ccccc5F)CC4)[nH]c(=O)c23)C1 (centres undefined)	i	nt
CCOC(=O)c1cnc(NCc2ccc3c(c2)OCO3)nc1C	i	i
CCN(CC)CCNC(=O)Cn1cc2c(n1)-c1c(oc(C(=O)N3CCCC3)c1C)CC2	i	nt
CC(=O)Nc1ccc2nc3c(=O)[nH]c(=O)[nH]c3nc2c1	i	8.04
CCn1c2ccccc2c2cc(CN3CCN(Cc4ccc(SC)cc4)CC3)ccc21	nt	11
CC(C)CCN1CSC2=C(C#N)C(c3ccc(Cl)cc3)CC(=O)N2C1 (centres undefined)	i	i
COc1ccc(C2CC(=O)N3CN(C4CCCCC4)CSC3=C2C#N)c(OC)c1 (centres undefined)	i	i
SMILES	TAR Tat displ	CDC25B-CDK2 inh
CCCN1CCN(c2ncc3c(n2)CCN(Cc2ccc(C)s2)C3)CC1	i	nt
COC(=O)c1c(SCC(=O)Nc2ccc(F)cc2)[nH]c2ccc(Cl)cc2c1=O	16.1	nt
Cc1cc(C)c(-c2c(NCCc3sccc3C)c(=O)c2=O)cc1C	i	nt
O=C(Nc1cccc2cccnc12)C(=O)Nc1cccc2cccnc12	nt	i
O=C(CSc1nc2ncccc2[nH]1)N1CCCC1	i	nt
CC(C)CCN1CSC2=C(C#N)C(c3ccc(F)cc3)CC(=O)N2C1 (centres undefined)	i	5
CCOCCCNC(=O)c1ccc2c(=O)[nH]c3c(C(=O)NC4CCCC4)sc(=S)n3c2c1	i	nt
CCn1nc(C)c(CCNS(=O)(=O)c2cc3c(cc2C)NC(=O)CO3)c1C	i	nt
CCOC(=O)C1=CS/C(=C2/C(=S)C(C)(C)Nc3cc(C)ccc32)S1	i	i
CCC(C(=O)NCCc1cccs1)n1nc(C)c2sc3ccccc3c2c1=O (centres undefined)	i	i
O=C(O)c1ccc2c(c1)[C@@H]1C=CC[C@@H]1[C@H](c1ccccc1Br)N2	i	i
O=CC(C=Nc1ccc(Cl)cn1)[N+](=O)[O-] (centres undefined)	nt	4.3
CN(C)c1ccc(C(=O)NNC(=O)/C=C/c2ccc3c(c2)OCO3)cc1	nt	i
CCOC(=O)CN1CSC2=C(C#N)C(c3ccc(F)cc3)CC(=O)N2C1 (centres undefined)	i	i
CC(O)c1nc2ccccc2[nH]1 (centres undefined)	nt	i
COc1ccc(NC(=O)Cn2nc3c(cc2=O)CCC3)cc1Cl	13	i
CN1C(=O)C(C)(C)c2cc(S(=O)(=O)N3CCCC(CN4CCc5ccccc5C4)C3)ccc21 (centres undefined)	i	nt
Cc1ccc([C@H]2C(C#N)=C(N)Oc3cc(C)oc(=O)c32)o1	nt	i
Cc1cn2c(=O)cc(CSc3ccccc3NC(=O)c3ccco3)nc2s1	i	nt
Cc1c(Cl)cccc1Nc1ccccc1C(=O)O	i	nt
c1ccc2c(C3Nc4cccc5cccc(c45)N3)cccc2c1	8.2	i
COc1cc(-c2coc3cc(OCc4ccccc4)c(OC)c(O)c3c2=O)cc(OCc2ccccc2)c1OC	25.8	nt
CC(C)Cn1c(=O)c2ccccc2n2c(CCC(=O)N3CCN(C4CCCCC4)CC3)nnc12	i	i
O=C(Nc1ccc(F)cc1)c1ccc(Cn2nc(N3CCN(c4ccc(F)cc4)CC3)ccc2=O)o1	i	nt
CC(/C=N/O)=N\Nc1ccccc1	nt	i
SMILES	TAR Tat displ	CDC25B-CDK2 inh
c1ccc2c(c1)c(SC1CCCCC1)nn1nnnc21	i	i
NC(N)=NS(=O)(=O)c1ccc(N/C=C\C(=O)c2ccc(F)cc2)cc1	nt	i
O=C1c2ccccc2-c2c1cccc2C(=O)N1CCOCC1	i	17
CC(=O)NS(=O)(=O)c1ccc(NC(=O)CCN2C(=O)/C(=C/c3ccccc3)SC2=S)cc1	nt	i
Cc1ccc(C(=O)c2cnc3cc4c(cc3c2N2CCC(C(N)=O)CC2)OCCO4)cc1C	i	i
c1ccc(CN2CCn3c(nc4ccccc43)C2)cc1	i	i
CCOC(=O)C1CCCN(c2ncnc3onc(-c4cc(F)cc(F)c4)c23)C1 (centres undefined)	i	nt
CCOc1ccc(C2CC(=O)N3CN(C4CCCC4)CSC3=C2C#N)cc1 (centres undefined)	i	i
Nc1cccc(N2CCn3c(nc4ccccc43)C2)c1	i	7.43
COC(=O)CSc1nnc(CSc2nc(C)cc(C)n2)n1-c1ccc(OC)cc1	i	i
CCC(=O)N1CCN(c2cc(N3CCOCC3)nc(C)n2)CC1	i	i
N#CC1=C2SCN(Cc3ccccc3)CN2C(=O)CC1c1cccc2ccccc12 (centres undefined)	i	i
O=c1[nH]c(S)nc2c1sc(=S)n2-c1ccc(Cl)cc1	i	i
CN1C2=C(C(=O)CC(C)(C)C2)C(c2cccs2)C2=C1CC(C)(C)CC2=O	nt	16
COC(=O)c1c(C)oc2ccc(NS(=O)(=O)c3ccc(Cl)cc3)cc12	i	i
O=C1c2c(O)ccc(O)c2C(=O)c2c(NCCNCCO)ccc(NCCNCCO)c21	17	i
Cc1cc(C)c2oc(C(=O)Nc3sc4c(c3C(=O)NCc3ccco3)CCC4)cc(=O)c2c1	i	i
COc1ccc(-c2cc3c4c(C)n(C)c(C)c4c(C)nn3c2)cc1	11	i
CN1CCN(c2cc(Nc3ccc4c(c3)OCO4)c3c4c(onc24)-c2ccccc2C3=O)CC1	i	10.4
Cc1occc1-c1nnc(SCC(=O)c2ccc(Cl)cc2)o1	i	i
COc1ccc(-c2cc3nc(C)cc(NCc4cccnc4)n3n2)cc1OC	5.06	i
c1cc2c(cc1CNCCCN1CCOCC1)OCO2	i	i
COC(=O)c1sccc1NC(=O)COCc1cc(-c2cccs2)on1	i	nt
CCc1ccc(C2Nc3cccc4cccc(c34)N2)cc1	35	i
N#CC1=C2SCN(CCc3ccccc3)CN2C(=O)CC1c1cccs1 (centres undefined)	i	3.74
